HEK cytotox: kills HEK 293 cells. HEK 293 viability, ATP luminescence (CellTiter-Glo), 48-72 h. hit rate 6.6% among 94,000. Potency, µM (highest dose often 115 µM), for inactives: top-dose activity change, negative = cytotoxicity, usual class: inhibitors; also: nearly all actives have a fitted effect of over 60% in size
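HEK 293 seeded at 250 cells/well receive compound via pintool. After 48 or 72 hr at 37 degree Celsius, 5% CO2 and 95% humidity, CellTiter-Glo is dispensed and luminescence read following 10 min at room temperature.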
FLuc inh: blocks purified firefly luciferase enzyme activity | purified P. pyralis luciferase, luminescence, biochemical | P08659 | AID 1347043 | Potency, µM (series often up to 115 µM), most hits filed as inhibitors | hit rate 2.5% among 76,000; also: nearly all actives have a fitted effect of over 65% in size
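Cell-free enzyme assay, 10nM P. pyralis luciferase, luciferin and ATP each at 10uM. Inhibition profiled over a 6-point titration, read as luminescence.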
NPR1 antag: antagonists of human natriuretic peptide receptor Npr1 | P16066 | HEK293 hNpr1 GloSensor cGMP, ANP-stimulated luminescence | Potency, µM (doses to about 46.3 µM), for inactives: at the highest dose activity change, negative = inhibition, usual class: inhibitors | hit rate 1.6% among 76,000 | AID 1347048; calls by dose curve; also: nearly all actives have a fitted effect of over 60% in size
Target sequence (P16066 whole entry, looked up): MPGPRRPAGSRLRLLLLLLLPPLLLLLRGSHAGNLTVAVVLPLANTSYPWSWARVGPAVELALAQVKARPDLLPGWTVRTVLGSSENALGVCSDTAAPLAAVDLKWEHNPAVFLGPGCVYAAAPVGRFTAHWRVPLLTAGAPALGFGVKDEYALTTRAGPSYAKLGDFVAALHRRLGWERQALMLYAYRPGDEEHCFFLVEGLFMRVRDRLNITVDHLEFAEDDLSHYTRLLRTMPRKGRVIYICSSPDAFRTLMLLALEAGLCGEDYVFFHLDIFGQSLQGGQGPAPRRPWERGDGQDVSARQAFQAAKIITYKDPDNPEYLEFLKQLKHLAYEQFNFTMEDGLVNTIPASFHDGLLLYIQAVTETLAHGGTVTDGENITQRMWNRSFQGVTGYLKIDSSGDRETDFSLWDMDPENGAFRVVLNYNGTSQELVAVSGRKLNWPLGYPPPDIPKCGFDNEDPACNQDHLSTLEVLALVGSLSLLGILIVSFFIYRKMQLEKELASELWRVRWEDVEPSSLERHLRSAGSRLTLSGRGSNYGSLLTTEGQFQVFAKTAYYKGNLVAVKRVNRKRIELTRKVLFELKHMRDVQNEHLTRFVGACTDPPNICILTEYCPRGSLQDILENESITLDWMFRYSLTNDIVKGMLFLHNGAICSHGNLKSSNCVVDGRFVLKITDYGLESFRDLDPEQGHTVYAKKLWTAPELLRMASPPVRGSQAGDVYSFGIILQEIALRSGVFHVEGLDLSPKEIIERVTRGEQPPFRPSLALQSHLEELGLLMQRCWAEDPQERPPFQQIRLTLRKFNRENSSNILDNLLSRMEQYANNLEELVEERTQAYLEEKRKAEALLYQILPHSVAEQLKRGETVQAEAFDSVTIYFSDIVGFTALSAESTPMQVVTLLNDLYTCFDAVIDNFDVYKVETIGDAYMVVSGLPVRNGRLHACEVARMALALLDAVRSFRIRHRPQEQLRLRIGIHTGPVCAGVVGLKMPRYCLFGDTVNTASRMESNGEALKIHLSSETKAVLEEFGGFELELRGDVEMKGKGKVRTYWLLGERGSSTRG
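Compound pre-incubated 30 min at room temperature on GloSensor-loaded HEK293 cells stably carrying hNpr1 and the pGS-40F cGMP biosensor. Stimulation uses hNppA at 0.1 nM final; luminescence is taken at baseline and 20 min post-agonist.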
NIH3T3 tox: cytotoxic compounds in NIH 3T3 cells. NIH 3T3 viability, CellTiter-Glo ATP luminescence, 48-72 h. hit rate 4.3% among 94,000. Potency, µM (top dose mostly 96.7 µM), for the others: at the top dose activity change, negative = cytotoxicity, most hits filed as inhibitors; also: nearly all actives have a fitted effect of over 55% in size
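Viability of NIH 3T3 cells after 48 or 72 hr compound treatment at 37 °C was assessed by CellTiter-Glo, with luminescence imaged following a 10 min room-temperature step.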
The depositor's hits bear a star; i = inactive; ? = inconclusive; . = no result given; [ ] = remark or other dose. Compounds with a hit are over-represented: about 11% of the library has one in this group of screens. Unless noted, calls follow the shape of the dose curve; as a rule, active = well fitted curve in the direction sought with a large enough effect; inconclusive = small, poorly fitted or top-dose-only effect, or another doubt; inactive = no such curve, though single readings can be large; an effect the other way counts as inactive or inconclusive. % is scaled to controls: 0 for no effect and ±100 for the full control effect; potency is read from the fitted curve at half-maximal effect.

SMILES	HEK cytotox	FLuc inh	NPR1 antag	NIH3T3 tox
Cc1cc(C(=O)N2[C@H]3CC[C@@H]2c2cnc(-c4ccc(F)cc4)nc2C3)nn1C	?	i	?	?
COc1ccc(S(=O)(=O)NC[C@H]2C[C@@H]3CCN2C[C@@H]3CN2CCCCC2)cc1	112µM*	i	2.7%[70.6 µM]	100µM*
COCCNC(=O)[C@H]1CN2CCC1C[C@@H]2Cn1cc(C2(O)CCCCC2)nn1 (stereo partly drawn)	4.7%[172 µM]	i	1.8%[70.6 µM]	-4.8%[174 µM]
COc1ccc([C@H]2C[C@@H](O)[C@@H](O)[C@@H]2NCC(C)C)cc1	-12.9%[230 µM]	i	-0.6%[70.6 µM]	0.0%[230 µM]
O=C(NCc1ccc(F)cc1)[C@H]1CN2CCC1C[C@@H]2Cn1cc(-c2ccccn2)nn1 (stereo partly drawn)	-22.5%[172 µM]	i	5.6%[70.6 µM]	-26.6%[174 µM]
COCc1cn(C[C@H]2C[C@@H]3CCN2C[C@@H]3C(=O)N2CCCC2)nn1	3.6%[172 µM]	i	4.2%[70.6 µM]	-6.3%[174 µM]
CCOC(=O)[C@H]1CN(C(=O)c2ccno2)[C@]2(C)C(=O)N(CC3CC3)c3ccccc3[C@H]12	?	.	.	-31.2%[46.1 µM]
CCNC(=O)NC[C@H]1C[C@@H]2CCN1C[C@@H]2c1cc(-c2ccc(N(C)C)cc2)nc(C)n1	100µM*	i	7.1%[70.6 µM]	100µM*
CCOC(=O)[C@H]1CN(C(=O)OCc2ccccc2)[C@]2(C)C(=O)N(C)c3ccccc3[C@H]12	?	.	.	-19.9%[46.1 µM]
COCC(=O)NC[C@H]1C[C@@H]2CCN1C[C@@H]2c1cc(-c2ccc3ccccc3c2)nn1C	50.1µM*	?	-1.0%[70.6 µM]	35.5µM*
CC[C@H]1CN2CC[C@H]1C[C@@H]2COC(=O)Nc1cc(OC)cc(OC)c1	100µM*	i	2.6%[70.6 µM]	?
CN(C)Cc1cn(C[C@H]2C[C@@H]3CCN2C[C@@H]3C(=O)NC2CC2)nn1	i	i	3.0%[70.6 µM]	0.0%[174 µM]
CSCC(=O)N1CC(CO)C2(CCNCC2)C1 (stereo not drawn)	8.5%	i	0.5%	i
CCOC(=O)[C@H]1CN(C(=O)/C=C/c2ccccc2)[C@]2(C)C(=O)N(C)c3ccccc3[C@H]12	?	.	.	-19.6%[46.1 µM]
CC(C)NC(=O)N1C2CCC1CN(Cc1cccnc1)C2	-1.9%[172 µM]	.	.	i
COc1cc2c(cc1OCc1ccncc1)NC(=O)C21CCN(Cc2ccccc2)CC1	100µM*	i	-26.9%[70.6 µM]	79.4µM*
O=C(Nc1ccccc1)OC[C@H]1C[C@@H]2CCN1C[C@@H]2c1cc(C2CCCC2)nc(-c2ccncc2)n1	3.98µM*	?	?	7.94µM*
COc1cc2c(cc1CCc1ccccc1)N(C(=O)CC(C)C)CC21CCN(C(C)=O)CC1	?	i	2.1%	?
COc1cc2c(cc1OCc1ccccc1)N(C(=O)C(C)C)CC21CCN(C)CC1	?	i	7.0%[70.6 µM]	89.1µM*
CCOC(=O)[C@H]1CN(C(=O)OCc2ccccc2)[C@]2(C)C(=O)N(CC3CC3)c3ccccc3[C@H]12	35.5µM*	.	.	?
CC(=O)c1ccc(NC(=O)NC[C@H]2C[C@@H]3CCN2C[C@@H]3CN2CCSCC2)cc1	-17.1%[172 µM]	i	-5.7%[70.6 µM]	?
CC(C)NC(=O)N1[C@H]2CC[C@@H]1c1cncnc1C2	i	i	20.5%	i
C=C[C@H]1CN2CC[C@H]1C[C@@H]2CNC(=O)Nc1ccc(C(C)(C)C)cc1	31.6µM*	i	5.0%[70.6 µM]	35.5µM*
COc1cc2c(cc1CCc1ccccc1)N(C(=O)COc1ccccc1)CC21CCN(C(C)=O)CC1	-25.0%	i	-1.7%	?
Cc1noc(C)c1Cc1ccc(C(=O)N2[C@H]3CC[C@@H]2c2cnc(-c4ccccc4)nc2C3)o1	39.8µM*	i	?	?
SMILES	HEK cytotox	FLuc inh	NPR1 antag	NIH3T3 tox
COc1ccc(-c2cc([C@H]3CN4CC[C@H]3C[C@@H]4CNC(=O)c3ccc(C(C)(C)C)cc3)n(C)n2)cc1OC	20µM*	i	0.8%	?
COc1cc2c(cc1OCc1ccccc1)N(C(=O)COc1ccccc1C(N)=O)CC21CCN(C)CC1	39.8µM*	i	4.4%	22.4µM*
CCC(CC)c1cc([C@H]2CN3CC[C@H]2C[C@@H]3COC(=O)Nc2ccc(C(C)(C)C)cc2)nc(-c2ccncc2)n1	7.08µM*	?	-23.7%	5.01µM*
Cn1nc(C2CCCC2)cc1[C@H]1CN2CC[C@H]1C[C@@H]2CNC(=O)Nc1ccccc1	100µM*	i	5.7%[70.6 µM]	?
C=C[C@H]1CN2CC[C@H]1C[C@@H]2CNC(=O)Nc1cccc(C(F)(F)F)c1	100µM*	i	-0.7%[70.6 µM]	?
O=c1ccc(-c2cccs2)c2n1C[C@H]1C[C@@H]2CN(S(=O)(=O)c2ccccc2)C1	-0.7%[172 µM]	i	3.0%[70.6 µM]	-8.2%[174 µM]
COc1ccc(-c2cc([C@H]3CN4CC[C@H]3C[C@@H]4CNC(=O)Nc3ccccc3)n(C)n2)cc1OC	?	i	-1.2%	?
COc1cc2c(cc1-c1cnn(C)c1)NC(=O)C21CCN(C(C)=O)CC1	1.9%[172 µM]	i	2.4%[70.6 µM]	31.6µM*
CCNC(=O)NC[C@H]1C[C@@H]2CCN1C[C@@H]2c1cc(-c2ccccc2)nn1C	?	i	4.7%[70.6 µM]	-14.7%[174 µM]
COc1cc2c(cc1OCC1CC1)NC(=O)C21CCN(Cc2cccc(O)c2)CC1	89.1µM*	?	-8.9%[70.6 µM]	?
COc1cc2c(cc1OC1CCCC1)NC(=O)C21CCN(C(=O)c2cccc(O)c2)CC1	79.4µM*	i	-22.1%[70.6 µM]	?
Cn1nc(-c2cccs2)cc1[C@H]1CN2CC[C@H]1C[C@@H]2COC(=O)Nc1ccccc1	44.7µM*	i	-16.0%[70.6 µM]	35.5µM*
Cn1nc(C2CCCCC2)cc1[C@H]1CN2CC[C@H]1C[C@@H]2CNC(=O)COc1ccccc1	44.7µM*	i	-0.3%	?
C#C[C@H]1CN2CC[C@H]1C[C@@H]2CNC(=O)Nc1cccc(C(F)(F)F)c1	?	i	-1.7%[70.6 µM]	?
CC(=O)c1ccc(NC(=O)OC[C@H]2C[C@@H]3CCN2C[C@@H]3c2cc(C3CCCC3)nc(-c3ccncc3)n2)cc1	31.6µM*	i	-16.6%	22.4µM*
COc1ccc(-c2cc([C@H]3CN4CC[C@H]3C[C@@H]4COC(=O)Nc3ccccc3)n(C)n2)cc1	?	i	-6.5%	20µM*
Cn1nc(-c2ccc3ccccc3c2)cc1[C@H]1CN2CC[C@H]1C[C@@H]2COC(=O)Nc1ccccc1	20µM*	?	-7.9%	17.8µM*
COc1cc2c(cc1-c1cccnc1)NC(=O)C21CCN(C(C)=O)CC1	-12.9%[172 µM]	i	7.7%[70.6 µM]	?
COc1ccc(NC(=O)NC[C@H]2C[C@@H]3CCN2C[C@@H]3c2cc(-c3ccccc3)nn2C)cc1	28.2µM*	i	-6.2%	?
COc1ccc(-c2cc([C@H]3CN4CC[C@H]3C[C@@H]4CNC(=O)c3cccs3)n(C)n2)cc1OC	?	i	-2.6%	?
COc1cc2c(cc1OC1CCCC1)NC(=O)C21CCN(Cc2ccncc2)CC1	?	i	-5.9%[70.6 µM]	?
Cn1nc(-c2ccccc2)cc1[C@H]1CN2CC[C@H]1C[C@@H]2CNC(=O)Nc1cccc(C#N)c1	-27.7%	i	4.7%	-21.0%
C#C[C@H]1CN2CC[C@H]1C[C@@H]2CNCc1ccc(C(F)(F)F)cc1	?	i	0.0%[70.6 µM]	-26.3%[174 µM]
Cn1cc(CN2CCN3C(=O)N(Cc4ccccn4)C[C@H]3C2)cn1	i	i	3.9%[70.6 µM]	i
